Assay results as given in PubChem BioAssay AID2314 (National Center for Advancing Translational Sciences (NCATS), 2010).
The whole screen tested about 300,000 compounds, of which about 37,000 (12%) were called active. The full list was thinned out, with actives kept by preference. Values without a mark were called inactive. Rule as the data show it: active = max response mostly above about 13% (no sharp cut-off); inactive = mostly below about 14%.

assay: Cycloheximide Counterscreen for Small Molecule Inhibitors of Shiga Toxin; details: cell reporter, cycloheximide protein synthesis inhibition counterscreen; stronger effect = higher value; also: read at 38.3 µM for the half of the compounds with a filed dose; 0% is about no effect

Question: With c1ccc(-n2ncc3c2ncn2c(C4CCCCC4)nnc32)cc1 as the compound, how does the max response read?
Answer: -1.23%

Question: For CC(=O)NCCC(=O)Nc1cc(S(=O)(=O)N2CCCCC2)ccc1Oc1cccc(C)c1, which max response is on record?
Answer: -3.52%

Question: For CNC(=O)C(=O)N/N=C/c1ccccn1, which max response is on record?
Answer: 6.76%

Question: Which max response does the source give for COC(=O)[C@@H](NC(=O)NCc1cccc(OC)c1)C(C)C here?
Answer: -2.02%

Question: Which max response does the source give for O=C(N/N=C/c1c[nH]c2ccccc12)c1cc2ccccc2o1 here?
Answer: 22.4% (active)

Question: For Cc1cc(C(=O)N/N=C/c2ccccc2[N+](=O)[O-])c(C)o1, which max response is on record?
Answer: 35% (active)

Question: With CCCCNC(=S)NNC(=O)c1cc(C)on1 as the compound, how does the max response read?
Answer: -1.9%

Question: Which max response does the source give for COc1ccc(C(=O)NC(=S)Nc2ccccc2N2CCN(S(C)(=O)=O)CC2)cc1OC here?
Answer: -0.375%

Question: For O=C1NC(=O)C(c2ccc(Cl)cc2)N1 (configuration not stated), which max response is on record?
Answer: -2.12%

Question: For Cc1ccc(NC(=O)CCC(=O)N/N=C/c2ccco2)c(C)c1, which max response is on record?
Answer: -1.51%

Question: Which max response does the source give for COc1ccc(CC(=O)N/N=C/c2cc([N+](=O)[O-])cc(Br)c2O)cc1 here?
Answer: -2.73%

Question: Which max response does the source give for Cc1cccc(N2CCN(S(=O)(=O)c3ccc(-c4cc(C)no4)s3)CC2C)c1 (configuration not stated) here?
Answer: -3.69%

Question: With CCn1c(SCC(=O)NNC(=O)c2ccc(OC)cc2)nnc1C(C)C as the compound, how does the max response read?
Answer: -1.89%

Question: With CCN1CCN(C(=O)c2ccccc2N(C)S(=O)(=O)c2ccc(C)cc2)CC1 as the compound, how does the max response read?
Answer: -3.44%

Question: Which max response does the source give for CC(=O)Nc1ccc(S(=O)(=O)N2CCN(C(=O)c3ccccc3F)CC2)cc1 here?
Answer: 6.62%

Question: With COc1ccc(CN(C)C(C)C(=O)NC2CCCc3ccccc32)cc1 (configuration not stated) as the compound, how does the max response read?
Answer: 4.63%

Question: Which max response does the source give for COc1cc(OC)c(S(=O)(=O)Nc2ccccc2C(=O)O)cc1S(=O)(=O)Nc1ccccc1C(=O)O here?
Answer: -2.35%

Question: For C=CCN(C(=O)Cn1ncc2c1-c1cc(C)ccc1OC2)c1ccccc1, which max response is on record?
Answer: -3.22%

Question: With COc1ccc(Br)cc1CN(C)CC(=O)Nc1cc([N+](=O)[O-])ccc1OC as the compound, how does the max response read?
Answer: -1.88%

Question: Which max response does the source give for Cc1cc2[nH]ncc2cc1NC(=S)NC(=O)c1ccccc1 here?
Answer: 16.5% (active)

Question: For O=C1C(=O)N(CCCN2CCOCC2)C(c2ccc([N+](=O)[O-])cc2)/C1=C(\O)c1ccc2c(c1)OCCO2 (configuration not stated), which max response is on record?
Answer: 13.6%

Question: Which max response does the source give for Cc1ccc(C(=O)NC2CCN(C(=O)Nc3ccc(F)cc3)CC2)cc1 here?
Answer: -5.94%

Question: Which max response does the source give for COc1ccc2[nH]c(=O)c(-c3noc(-c4ccc(F)cc4)n3)cc2c1 here?
Answer: 41% (active)

Question: Which max response does the source give for O=C(NC1CCN(C(=S)Nc2ccc(Cl)cc2)CC1)C1CCCCC1 here?
Answer: -3.84%

Question: Which max response does the source give for N#Cc1ccc(-c2nc3cc(C#N)c(C#N)cc3nc2-c2ccccc2)cc1C#N here?
Answer: 18.4%

Question: For Cc1nc(SCc2ccc(F)cc2)c([N+](=O)[O-])[nH]1, which max response is on record?
Answer: 12.6% (active)

Question: Which max response does the source give for COc1ccc(C2=NN(C(=O)CCC(=O)O)C(c3cccs3)C2)cc1OC (configuration not stated) here?
Answer: -1.52%

Question: Which max response does the source give for CCOC(=O)c1cnc(SCC(=O)Nc2ccccc2C(=O)OC)nc1N here?
Answer: -1.91%

Question: Which max response does the source give for COc1ccc2c(C)c(CCC(=O)NC3CC3)c(=O)oc2c1C here?
Answer: 9.57%

Question: Which max response does the source give for CCOc1ccc(/C=N/NC(=O)C(C)Sc2ccccn2)cc1OCC (configuration not stated) here?
Answer: -2.71%

Question: Which max response does the source give for COc1ccccc1CCNC(=O)c1c(C)nn(CC(C)C)c1Cl here?
Answer: 39% (active)

Question: With Cc1ccc(NC(=S)NC(NC(=O)Cc2cccc3ccccc23)C(Cl)(Cl)Cl)cc1 (configuration not stated) as the compound, how does the max response read?
Answer: -3%

Question: With Cc1cccc(C(=O)Nc2ccc(CC(=O)O)cc2)c1 as the compound, how does the max response read?
Answer: -5.6%

Question: For CNC(=O)C1CCN(S(=O)(=O)c2c(C)noc2/C=C/c2cccc(C)c2)CC1, which max response is on record?
Answer: -3.52%

Question: With N#Cc1cccc(CSc2ncnc(N)n2)c1 as the compound, how does the max response read?
Answer: 5.59%

Question: For COc1ccc(/C=C(/CC(=O)Nc2ccc(C)cc2)c2nc3ccccc3s2)cc1, which max response is on record?
Answer: 21.2% (active)

Question: With O=C(Nc1ccnn1C1CCN(Cc2cccc(OCCO)c2)CC1)C1CCCC1 as the compound, how does the max response read?
Answer: -3.51%

Question: With O=C(NC(Cc1c[nH]c2ccccc12)C(=O)O)/C(=C/c1ccco1)NC(=O)c1ccccc1 (configuration not stated) as the compound, how does the max response read?
Answer: 7.91%

Question: Which max response does the source give for O=c1c(-c2ccccc2)coc2cc(O)ccc12 here?
Answer: 51.6% (active)

Question: With Cc1ccc(S(=O)(=O)Nc2ccc3ncccc3c2)cc1 as the compound, how does the max response read?
Answer: -2.27%

Question: For CCCc1c(C(=O)Nc2ccc(F)cc2)cnn1-c1ccccc1, which max response is on record?
Answer: 33.4% (active)

Question: For COC(=O)c1ccc(NC(=O)c2cc(Cl)ccc2OC)cc1, which max response is on record?
Answer: 0.237%

Question: With O=C(c1c(F)cccc1Cl)N1CCN(S(=O)(=O)c2ccc3c(c2)OCCCO3)CC1 as the compound, how does the max response read?
Answer: -1.76%

Question: Which max response does the source give for O=C(NC(Cc1c[nH]c2ccccc12)C(=O)N/N=C/c1ccc(Br)cc1)c1cccs1 (configuration not stated) here?
Answer: 1.73%

Question: For CCCc1cc(=O)oc2c(C)c(OCC(=O)Nc3ccccn3)ccc12, which max response is on record?
Answer: 32.5% (active)

Question: With O=C1CN(C(=O)c2ccccc2F)C(c2ccc(F)cc2)c2cc(F)ccc2N1 (configuration not stated) as the compound, how does the max response read?
Answer: -4.28%

Question: For OC(CNCCc1ccc(Cl)cc1Cl)COc1ccccc1 (configuration not stated), which max response is on record?
Answer: -1.8%

Question: With CCOC(=O)CSc1nnc(NC(=O)c2cccc(S(=O)(=O)N3CCCC3)c2)s1 as the compound, how does the max response read?
Answer: -1.74%

Question: For COc1ccc(/C=N/N=C/c2c[nH]c(=O)c(C#N)c2Nc2ccccc2)cc1, which max response is on record?
Answer: -2.7%

Question: For Cc1ccc(C(=O)N/C(=C/c2ccc(-c3cccc([N+](=O)[O-])c3)o2)C(=O)NCCCN(C)C)cc1, which max response is on record?
Answer: -1.07%

Question: Which max response does the source give for CCn1c(SCC(=O)Nc2ccc3c(c2)OCCO3)nnc1C(C)C here?
Answer: -1.89%

Question: Which max response does the source give for COc1ncnc2sc3c(c12)CCCC3 here?
Answer: -0.884%

Question: With S=c1[nH]nc(NCCc2ccccc2)s1 as the compound, how does the max response read?
Answer: -2.47%

Question: For COc1ccc(-c2nnc(SCC(=O)c3cccs3)o2)c(OC)c1, which max response is on record?
Answer: 51.4% (active)

Question: With O=C1CN(Cc2ccccc2)S(=O)(=O)c2ccccc21 as the compound, how does the max response read?
Answer: -0.808%

Question: With O=C(COc1ccc(-c2ccccc2)cc1)NN=C1CCCC1 as the compound, how does the max response read?
Answer: -1.28%

Question: With COc1ccc2c(C(=O)c3ccc(C)cc3)n(CCC(N)=O)[n+]([O-])c2c1 as the compound, how does the max response read?
Answer: 7.82%

Question: For COc1ccc2[nH]cc(CCN3C(=O)c4ccc(C(=O)O)cc4C3=O)c2c1, which max response is on record?
Answer: 21.7% (active)

Question: With CN(C)/N=C/c1cn(-c2ccccc2)nc1-c1cccnc1 as the compound, how does the max response read?
Answer: 6.55%

Question: For COc1cccc(CC(=O)Nc2ccc(-c3csc(C)n3)cc2)c1, which max response is on record?
Answer: 15.4%

Question: With Cc1ccc(C(=O)NC(C)c2ccccc2)cc1Br (configuration not stated) as the compound, how does the max response read?
Answer: 12.6%

Question: With CC(=O)N[C@@H](C)C(=O)N1CCC(n2nccc2NC(=O)CCCc2ccccc2)CC1 as the compound, how does the max response read?
Answer: 24.6% (active)

Question: With CC1CCCCN1CCCNC(=O)Cn1ncc2c([nH]c3ccccc32)c1=O (configuration not stated) as the compound, how does the max response read?
Answer: -1.43%

Question: For Cc1cccc(OCC(O)CN2CCN(S(=O)(=O)c3ccc(C)cc3C)CC2)c1 (configuration not stated), which max response is on record?
Answer: 6.97%

Question: Which max response does the source give for COc1ccccc1CN1CCN(C(c2ccccc2)c2ccccc2)CC1 here?
Answer: -1.72%

Question: With CC(NCc1cccs1)C(=O)Nc1cc(Cl)cc(Cl)c1 (configuration not stated) as the compound, how does the max response read?
Answer: -2.66%

Question: Which max response does the source give for CCCC(O)(CCC)C(=O)NN(C(=O)CCl)c1cccc(C)c1 here?
Answer: 4.6%

Question: For Cc1ccc(NC(=S)NCc2ccccc2Cl)c(C)c1, which max response is on record?
Answer: 10.7%

Question: For CCOC(=O)c1c(NC(=S)NC)sc2c1CCCC2, which max response is on record?
Answer: 20.2%

Question: Which max response does the source give for COc1ccc(/C=C(\C#N)C(=O)NCCCn2ccnc2)cc1 here?
Answer: -5.64%

Question: With O=C(NC(=S)Nc1ccc2oc(=O)ccc2c1)c1ccc(-c2cccc(Cl)c2Cl)o1 as the compound, how does the max response read?
Answer: 6.87%

Question: Which max response does the source give for CCc1nnc(NC(=O)CSCc2cc(=O)n3cc(C)sc3n2)s1 here?
Answer: 1.44%

Question: With O=C(NCCc1c[nH]c2ccccc12)C1CCN(Cc2ccc(Br)cc2)CC1 as the compound, how does the max response read?
Answer: -1.22%

Question: For Cc1ccc(Oc2nc(-c3ccccn3)nc3ccccc23)cc1, which max response is on record?
Answer: 25% (active)

Question: Which max response does the source give for CCOC(=O)/C(=N\Nc1ccccc1[N+](=O)[O-])c1csc(Nc2ccccc2)n1 here?
Answer: 11.6%

Question: For O=C(N/N=C/c1ccc(O)c2ccccc12)c1cccnc1, which max response is on record?
Answer: 15.4%

Question: For FC(F)(F)c1ccc(CN2C[C@@H]3C(c4ccccc4)C4(c5ccccc5)CC3(C4)[C@H]2c2ccccc2)cc1 (some centres not stated), which max response is on record?
Answer: -2.46%

Question: With O=C(c1cc2ccccc2o1)N1CCN(Cc2ccccc2)CC1 as the compound, how does the max response read?
Answer: 20.5% (active)

Question: Which max response does the source give for COCCn1c(SCC(=O)N2CCCCCC2)nc2c(c1=O)SCC2 here?
Answer: 4.66%

Question: For CCc1ccc(CN(C)C(=O)C2CCC(=O)N(Cc3cccc(OC)c3)C2)nc1 (configuration not stated), which max response is on record?
Answer: 4.36%

Question: For CCn1c2ccccc2c2cc(NC(=O)COC(=O)c3ccccc3Br)ccc21, which max response is on record?
Answer: 1.49%

Question: Which max response does the source give for Cc1nc2cc(NCc3cccs3)ccc2n1C here?
Answer: 51.1% (active)

Question: For CCOC(=O)CN1C(=O)C(=O)c2cc(C)ccc21, which max response is on record?
Answer: -1.86%

Question: With CCOc1ccc2nc(Nc3nc4ccc(NC(C)=O)cc4s3)sc2c1 as the compound, how does the max response read?
Answer: -1.98%

Question: For N#CCSc1nc(-c2ccccc2)nc2ccc(F)cc12, which max response is on record?
Answer: -2.28%

Question: For CC(C)(C)OC(=O)NNc1c2ccccc2nc2ccccc12, which max response is on record?
Answer: 11.3% (active)

Question: Which max response does the source give for COc1ccccc1C(=O)Nc1ccc(NC(=O)c2ccco2)c(C)c1 here?
Answer: 10.8%

Question: For CN(C)CCN=c1cc(-c2ccccc2)oc2ccc(Cl)cc12, which max response is on record?
Answer: 23.6% (active)

Question: For O=c1oc(-c2ccco2)nc2sc3c(c12)CCCCC3, which max response is on record?
Answer: 15% (active)

Question: Which max response does the source give for CC(c1nnc(SCC(=O)Nc2sccc2C#N)n1-c1ccc(Cl)cc1)N(C)C (configuration not stated) here?
Answer: -5.17%

Question: For COc1cccc(CNC(=O)C2CCCN(c3ncnc4c3nc3n4CCCCC3)C2)c1 (configuration not stated), which max response is on record?
Answer: -1.2%

Question: For Cc1ccc(S/C(=N\S(=O)(=O)c2ccc(Cl)cc2)c2ccccc2)cc1, which max response is on record?
Answer: -3.74%
